Bioassay records: PubChem, several laboratories
A selection: hits, their analogues and other compounds. The true share with any hit is near 1.1%.
Mtb bLac sens – beta-lactam sensitization of Mtb H37Rv; actives 0.27% (n = 330,000); inhibition, % at 25 µM; AID 434955; M. tuberculosis H37Rv growth with meropenem, percent inhibition; call rule not given here;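 further: growth measured after seven days incubation then overnight dye step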
PriA SSB inh – inhibitors of Klebsiella pneumoniae PriA binding to SSB C-terminal tail; AID 1272365; AlphaScreen SSBct-PriA binding, biotinylated peptide; actives 0.6% (n = 430,000); inhibition, % at 33 µM; in the data active means inhibition mostly above about 37%, no sharp cut-off; inactive means mostly below about 20%
Mtb UGM inh – blocks M. tuberculosis UGM enzyme; purified UGM, fluorescence polarization probe displacement; inhibition, % at 10 µM; actives 0.06% (n = 320,000); AID 504406; in the data active means inhibition above about 10%, passing the limit was not always enough; inconclusive means no clear call, values can overlap the other calls
RecA intein inh – inhibitors of M. tuberculosis RecA intein splicing; P9WHJ3; cell-free RecA intein splicing, fluorescence; inhibition, % (concentration not given with the values); actives 0.75% (n = 290,000); AID 2221; in the data active means inhibition above about 30%; inconclusive means no clear call, values can overlap the other calls
Rv3671c protease – Rv3671c (M. tuberculosis) protease inhibition; AID 2606; inhibition, % at 5.96 µM; P9WHR9; actives 0.048% (n = 320,000); in the data active means inhibition above about 38%;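 further: extracellular domain of Rv3671c used as enzyme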
Target sequence (P9WHR9 whole entry, looked up, the tested form may be a part): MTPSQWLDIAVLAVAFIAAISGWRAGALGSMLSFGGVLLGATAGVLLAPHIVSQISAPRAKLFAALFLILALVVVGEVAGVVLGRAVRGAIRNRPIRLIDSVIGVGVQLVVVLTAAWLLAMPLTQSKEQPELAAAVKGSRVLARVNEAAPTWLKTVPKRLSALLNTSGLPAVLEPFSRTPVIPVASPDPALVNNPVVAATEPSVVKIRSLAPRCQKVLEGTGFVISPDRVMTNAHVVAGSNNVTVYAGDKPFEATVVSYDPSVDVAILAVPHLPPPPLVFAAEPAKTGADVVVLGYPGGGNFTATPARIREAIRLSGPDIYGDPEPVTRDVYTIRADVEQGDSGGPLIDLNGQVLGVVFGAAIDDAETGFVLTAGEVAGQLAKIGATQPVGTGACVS
Each line names hits and unclear results; the compound was inactive in the other large screens; ! = repeats disagree.

C=CCn1nc([N+](=O)[O-])nc1Sc1cccc2cccnc12	PriA SSB inh 102
CC(=O)Oc1ccc(N(C(C)=O)S(=O)(=O)c2ccc(C)cc2C)c2ccccc12	none (no result: Rv3671c protease)
O=C(Cn1cncn1)NN=Cc1cc([N+](=O)[O-])ccc1O	PriA SSB inh 40 (no result: Mtb bLac sens, Mtb UGM inh, RecA intein inh, Rv3671c protease)
O=C(Cc1ccccc1)Nc1ccc(Nc2ccc(-n3cccn3)nn2)cc1	PriA SSB inh 52 (no result: Mtb bLac sens, Mtb UGM inh, RecA intein inh, Rv3671c protease)
CCOc1ccc(-c2cc(-c3nc(-c4ccc(OC)cc4OC)no3)[nH]n2)cc1	none (no result: Mtb bLac sens, Mtb UGM inh, RecA intein inh, Rv3671c protease)
Cc1ccc(C(=O)N/C(=C\c2ccco2)C(=O)NCCCn2ccnc2)cc1C	PriA SSB inh 86
COc1ccc(Cl)cc1NC(=O)CSc1nccn1-c1ccc(F)cc1	none (no result: Mtb bLac sens, Mtb UGM inh, RecA intein inh, Rv3671c protease)
O=C(Nc1nnc(C2CCCO2)o1)C1COc2ccccc2O1 (stereo unspecified)	PriA SSB inh 75 (no result: Mtb bLac sens, Mtb UGM inh, RecA intein inh, Rv3671c protease)
CCC(N)CN1CCOCC1 (stereo unspecified)	none (no result: Mtb bLac sens, Mtb UGM inh, RecA intein inh, Rv3671c protease)
CN(C)c1nc(N2CCCCC2)ncc1NC(=O)Nc1cccc(F)c1	none (no result: Mtb bLac sens, Mtb UGM inh, RecA intein inh, Rv3671c protease)
CN1CCN(c2nc(-c3ccccn3)nc3ccccc23)CC1	PriA SSB inh 46
CCCN1CCCc2cc(CCNS(=O)(=O)Cc3ccccc3Cl)ccc21	PriA SSB inh 72 (no result: Mtb bLac sens, Mtb UGM inh, RecA intein inh, Rv3671c protease)
O=C(NCC1CCN(Cc2cccs2)CC1)c1cccc(C(F)(F)F)c1	none (no result: Mtb bLac sens, Mtb UGM inh, RecA intein inh, Rv3671c protease)
CS(=O)(=O)c1ccccc1-c1nnc(NC(=O)CCSc2ccc(Cl)cc2)o1	none (no result: Mtb bLac sens, Mtb UGM inh, RecA intein inh, Rv3671c protease)
CCN(CC)c1ccc(NC2=C(Cl)C(=O)c3ccccc3C2=O)cc1	none (no result: RecA intein inh)
C[C@H](NC(=O)c1cc2c(cn1)[nH]c1ccccc12)C(=O)O	none (no result: Rv3671c protease)
Nc1nc(-c2ccccn2)nc2ccccc12	PriA SSB inh 140 (no result: Mtb bLac sens, Mtb UGM inh, RecA intein inh, Rv3671c protease)
COC(=O)N1CCC(CNC(=O)C(=O)Nc2ccc3c(c2)CCCN3C(=O)c2cccs2)CC1	none (no result: Mtb bLac sens, Mtb UGM inh, RecA intein inh, Rv3671c protease)
COc1ccc(-c2ccc(SCC(=O)NCc3ccc4c(c3)OCO4)nn2)cc1OC	none
NNC(=O)CSc1cccc2cccnc12	Mtb bLac sens inconclusive
CC(=O)N1CCc2ccc(NS(=O)(=O)c3ccc(C)s3)cc21	none (no result: Mtb bLac sens, Mtb UGM inh, RecA intein inh, Rv3671c protease)
O=C(CSc1ccc(-c2ccccn2)nn1)Nc1cccc(F)c1	PriA SSB inh 55
Clc1nc(-c2ccccn2)nc2ccccc12	none (no result: Mtb bLac sens, Mtb UGM inh, RecA intein inh, Rv3671c protease)
N#CCn1c(CCl)nc2ccccc2c1=O	RecA intein inh 38
NC(=O)c1ccc(NC(=O)Cn2nc(C3CC3)c3cnn(-c4ccc(F)cc4)c3c2=O)cc1	none (no result: Mtb bLac sens, Mtb UGM inh, RecA intein inh, Rv3671c protease)
COc1ccc(CN2CCN(C(C)C(=O)NC(C)c3ccc(F)cc3)CC2)cc1F (stereo unspecified)	none
CCCN1CCCc2cc(CCNC(=O)c3ccccc3OCC)ccc21	PriA SSB inh 74 (no result: Mtb bLac sens, Mtb UGM inh, RecA intein inh, Rv3671c protease)
CC1(C)C2CCC1(CS(=O)(=O)N1CCC(c3ccsc3)CC1)C(=O)C2 (stereo unspecified)	none (no result: Mtb bLac sens, Mtb UGM inh, RecA intein inh, Rv3671c protease)
CC(C)N(CC(=O)Nc1ccc(Cl)cc1C(F)(F)F)C(=O)CCl	RecA intein inh 59
O=[N+]([O-])c1nn(-c2cccc(Cl)c2)n(O)c1=NC1CCCCCC1	PriA SSB inh 66 (no result: Mtb bLac sens, Mtb UGM inh, RecA intein inh, Rv3671c protease)
Clc1ccc(-c2noc(-c3ccc(CSc4ccccc4)o3)n2)cc1	PriA SSB inh 81 (no result: Mtb bLac sens, Mtb UGM inh, RecA intein inh, Rv3671c protease)
C=CCN=c1scc(-c2ccc(C)cc2)n1/N=C/c1ccccn1	PriA SSB inh active (no result: Mtb bLac sens, Mtb UGM inh, RecA intein inh, Rv3671c protease)
CC(=NNC(=O)CC#N)c1ccc(Oc2ccccc2)cc1	none (no result: Mtb bLac sens, Mtb UGM inh, RecA intein inh, Rv3671c protease)
CCCCn1c(SCC(=O)NCc2ccco2)nc2ccccc2c1=O	none
CCCN1CCCc2cc(CCNC(=O)COc3ccc(Cl)cc3)ccc21	PriA SSB inh 73 (no result: Mtb bLac sens, Mtb UGM inh, RecA intein inh, Rv3671c protease)
Cc1ccc(C(c2ccc(C)o2)c2cccc([N+](=O)[O-])c2O)o1	PriA SSB inh 45
O=C(CN(c1cccc(Br)c1)S(=O)(=O)c1ccccc1)N/N=C/c1cc([N+](=O)[O-])ccc1O	RecA intein inh 33 (no result: PriA SSB inh)
CN(C)CCOc1ccc(C(C)(C)c2ccccc2)cc1	none
O=C(O)c1cc2ccccc2cn1	PriA SSB inh 75! (no result: Mtb bLac sens, Mtb UGM inh, RecA intein inh, Rv3671c protease)
O=C1c2ccccc2-c2onc3c(N4CCN(CCO)CC4)cc(N4CCN(C(=O)c5ccco5)CC4)c1c23	PriA SSB inh 80
COc1ccc(OC)c2sc(N(CCCn3ccnc3)C(=O)c3ccco3)nc12	PriA SSB inh 59 (no result: Mtb bLac sens, Mtb UGM inh, RecA intein inh, Rv3671c protease)
C=CCSc1ncc(-c2ccc(OC)cc2)n1-c1cccc(Cl)c1	PriA SSB inh 32 (no result: Mtb bLac sens, Mtb UGM inh, RecA intein inh, Rv3671c protease)
COc1ccc(CC(=O)Nc2cc(C)nn2-c2nc3c(cnn3-c3cccc(C)c3C)c(=O)[nH]2)cc1	PriA SSB inh 60 (no result: Mtb bLac sens, Mtb UGM inh, RecA intein inh, Rv3671c protease)
O=C(CSc1cccc2cccnc12)n1c2ccccc2c2ccccc21	PriA SSB inh 73 (no result: Mtb bLac sens, Mtb UGM inh, RecA intein inh, Rv3671c protease)
C/C(=C/CCC(C)[C@H]1CC[C@@]2(C)C3=C(CC[C@]12C)[C@@]1(C)CCC(=O)C(C)(C)[C@@H]1CC3)C(=O)O (stereo partly specified)	RecA intein inh 42
Cc1cc(NC(=O)c2cccc3ccccc23)n(-c2nc3c(cnn3-c3ccc(F)cc3)c(=O)[nH]2)n1	PriA SSB inh 43 (no result: Mtb bLac sens, Mtb UGM inh, RecA intein inh, Rv3671c protease)
COc1ccccc1CCNC(=O)CSc1ccc(-c2ccc3c(c2)OCO3)nn1	PriA SSB inh 67 (no result: Mtb bLac sens, Mtb UGM inh, RecA intein inh, Rv3671c protease)
